Screens from PubChem BioAssay.
A1 inh = caspase 3/7 activation in MEF A1-2A-BIM cells, primary screen, A1 inhibitor project, cell-based, luminescence, HTS; Caspase-Glo 3/7 luminescence, 3 h; percent of clofoctol response, vehicle zero; caspase activation, % (no concentration beside the values); 330,000 tested, 0.066% active; AID 2462, 2010;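 active means over half of replicate activation scores above 10%, or exactly half above 10 with the replicate mean above 10; inconclusive means replicate mean below 10 yet half the replicates above 10; inactive means over half of replicates below 10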
Beta apoptosis = inhibitors of cytokine-induced beta cell apoptosis, primary screen, luminescence; INS-1E cytokine-induced death, ATP luminescence, 48 h; percent of positive-control rescue, neutral wells zero; protection from apoptosis, % (test concentration not listed); 300,000 tested, 0.8% active;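 active means Every replicate reaches about 75%, or at least half do and their mean reaches it too, limit read from the data; inconclusive means At least half of replicates reach the limit but their mean does not; inactive means Under half of replicates reach the limit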;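 further: 0% = cytokine-treated negative control wells and 100% = positive control rescue; higher means more ATP so stronger rescue from cytokine killing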
CSC inhib = cancer stem cell viability inhibitors, primary screen, luminescence. cancer stem cell-like cells viability. inhibition, % at 7.5 µM. 300,000 tested, 1.1% active; in the data active means inhibition above about 75%; inconclusive means no clear call, values can overlap the other calls; tested in HMLE shEcad cells
aSyn UTR inh = MLPCN primary screen, SNCA 5' untranslated region. 300,000 tested, 0.82% active. alpha-synuclein 5'UTR reporter, inhibitor activity. AID 1813, 2009. inhibition, % (tested at 7.5 µM); in the data active means inhibition above about 60%; inconclusive means no clear call, values can overlap the other calls;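 further: H4 neuroglioblastoma cells stably carrying SNCA 5'UTR luciferase fusion; 0% = DMSO wells and 100% = positive control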
Mdm2-MdmX inh = inhibitors of human Mdm2-MdmX association, primary screen, cell-based, luminescence, split luciferase, SaOS-2, uHTS | 330,000 tested, 3% active | inhibition, % at 8 µM | Protein Mdm4 (Homo sapiens) + E3 ubiquitin-protein ligase Mdm2 (Homo sapiens), … | SaOS-2 split-luciferase Mdm2/MdmX complementation;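 active means inhibition of at least 50% at 8 µM in the primary screen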
Mdm2 MdmX conf = Mdm2-MdmX complex disruptors, retested hits, confirmation, luminescence, single concentration; shares compounds with Mdm2-MdmX inh; Mdm2-MdmX binding, luminescent assay; inhibition, % at 8 µM; 10,000 tested, 55% active; in the data active means inhibition above about 40%
FLuc counter = full-length luciferase signal inhibition, confirmation, counter-screen for Mdm2/MdmX interaction inhibitor project, cell-based, single concentration, SaOS-2. shares compounds with Mdm2-MdmX inh. SaOS-2 full-length luciferase counterscreen, luminescence. inhibition, % at 8 µM. 6,200 tested, 77% active. AID 504607, 2011;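 active means mean inhibition at 8 µM reaching about 37%, which flags the compound as non-specific, limit read from the data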;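 further: p53-null SaOS-2 cells with luciferase driven by a doxycycline-inducible promoter; compound on cells about two nights before reading with doxycycline added after day one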
An asterisk follows results filed as active; ? = inconclusive; · = no result given. Most compounds without a hit are left out; they make up all but 4.1% or so of the library.

SMILES | A1 inh | Beta apoptosis | CSC inhib | aSyn UTR inh | Mdm2-MdmX inh | Mdm2 MdmX conf | FLuc counter
Cc1cccc(Nc2nc(N3CCOCC3)nc(N3CCOCC3)n2)c1 | 1.1 | 2.1 | 23.3 | -5.6 | 51.3* | 35.8 | ·
CCC(CO)Oc1cc(NC(=O)c2ccccc2[N+](=O)[O-])c2ncn(C(C)C)c2c1 (stereo not given) | 0.2 | -2.1 | · | · | 9.2 | · | ·
O=C(OCn1ncc(Cl)c(Cl)c1=O)c1ccc(C(F)(F)F)cc1 | · | · | · | -117.3 | 71.9* | 74.0* | 53.0*
C=CC[C@H](CC(=O)N(CCO)Cc1ccccc1)C(=O)N[C@H](COC(=O)[C@@H](CC=C)Cc1ccc(F)cc1)Cc1ccccc1 | -0.7 | -8.5 | -1.0 | · | 71.3* | 26.8 | ·
COc1ccc(/C=C(/NC(=O)c2ccc(OC)c(OC)c2)C(=O)NCCCn2ccnc2)cc1 | 0.0 | -4.1 | -5.6 | -13.4 | 10.9 | · | ·
CCn1c(/C=C/Nc2ccccc2)[n+](CC)c2cc(Cl)c(Cl)cc21 | -1.0 | 4.3 | 10.3 | -18.9 | 97.5* | 27.5 | ·
Cc1cnc(NC(=O)c2ccc3c(c2)OCCO3)s1 | · | · | · | · | 74.1* | 80.1* | 28.6
CSc1ccccc1C(=O)N(C)C(c1ccccc1)c1ccccc1 | 0.4 | · | -8.8 | 0.2 | 13.2 | · | ·
Oc1ccc(C[C@@H]2CNCCN2CCC23CC4CC(CC(C4)C2)C3)cc1 | 0.5 | -2.6 | 13.5 | -49.8 | 73.0* | 23.6 | 63.9*
O=C(N/N=C/c1ccc(O)cc1O)c1ccc(CN2C(=O)c3cccc4cccc2c34)cc1 | 1.5 | 93.2* | 3.1 | 62.5* | 75.3* | 74.5* | 29.2
CC(=O)c1c(C)[nH]c(C(=O)NC2CCSc3ccccc32)c1C (stereo not given) | -0.7 | 3.3 | -14.2 | -33.4 | 55.7* | 33.0 | ·
COc1ccc(C)cc1NC(=O)C1CCCCN1S(=O)(=O)c1ccccc1 (stereo not given) | -0.4 | -1.1 | 2.6 | · | 24.0 | · | ·
Oc1c(N=NC(=S)Nc2ccccc2F)c2ccccc2n1Cc1ccc(F)cc1 | -0.1 | 39.6 | 40.8 | 44.3 | 59.4* | 47.0* | 55.2*
COC(=O)[C@]1(Cc2ccccc2)N[C@H](c2ccc(-c3ccc(Cl)c(Cl)c3)cc2)[C@@H]2C(=O)N(C)C(=O)[C@@H]21 | 0.8 | 0.9 | 5.6 | 31.3 | 55.6* | 51.2* | 82.0*
COc1ccc([C@]2(C(C)C)ON(c3ccccc3C(F)(F)F)C2=O)cc1 | -0.3 | -1.3 | -1.9 | · | 82.0* | 41.1* | 51.4*
CC(=O)Nc1ccc(N(C(=O)c2ccco2)C(C(=O)NC2CCCCC2)c2ccccc2)cc1 (stereo not given) | 0.6 | -8.0 | -7.3 | -14.0 | 16.5 | · | ·
C=C(C)COc1ccc(-c2n[nH]c(C)c2Oc2ccccc2OC)c(O)c1 | 0.8 | 7.3 | -7.3 | -22.8 | 33.0 | · | ·
COCCSc1nnc(NC(=O)CCS(=O)(=O)c2ccccc2)s1 | -0.3 | -11.4 | 21.1 | -20.6 | 31.0 | · | ·
CC1(C)Oc2ccc(C(=O)NNC(=O)Nc3ccccc3)cc2NC1=O | -0.3 | -1.8 | · | 0.2 | 12.5 | · | ·
CC(=O)C[C@H](O)CC(=O)[C@@H]1OC(=O)CCCCCCc2ccccc21 | -2.2 | -7.3 | 11.4 | · | -5.9 | · | ·
COc1ccccc1NC(=O)NCCCCc1ccccc1 | 0.3 | -2.8 | 0.0 | -3.7 | 2.0 | · | ·
O=C(NCc1cccnc1)Nc1ccc(Cl)cc1 | -0.2 | -2.6 | -6.7 | -9.4 | -8.0 | · | ·
CN(C)CC/C=C1/c2ccc(F)cc2Sc2ccc(Cl)cc21 | 0.3 | -3.4 | -13.1 | -4.9 | 29.5 | · | ·
O=C(N/N=C/c1ccccc1)c1ccc(CN2C(=O)c3cccc4cccc2c34)cc1 | 1.0 | -5.3 | 49.3 | 9.1 | 7.6 | · | ·
COc1cccc2oc3ccc(C#Cc4ccccn4)cc3c(=O)c12 | -7.8 | 34.7 | 57.1 | -71.0 | -123.4 | · | ·
SMILES | A1 inh | Beta apoptosis | CSC inhib | aSyn UTR inh | Mdm2-MdmX inh | Mdm2 MdmX conf | FLuc counter
CC(C)[C@@]1(c2ccc(Cl)cc2)ON(c2ccccc2C(F)(F)F)C1=O | 0.5 | 0.2 | 29.1 | · | 75.0* | 43.8* | 49.6*
Cc1cc(NC(=O)CSc2nc3c(sc4ccccc43)c(=O)n2CCc2ccccc2)n[nH]1 | 0.0 | 11.2 | -1.9 | -4.7 | 62.1* | -5.7 | ·
O=c1[nH]c(C2CCN(S(=O)(=O)c3ccc4c(c3)OCCO4)CC2)nc2c1nnn2Cc1ccccc1F | 0.4 | 2.3 | 7.9 | 53.5 | 15.5 | · | ·
CCN1CCN(CCNC(=O)c2ccc(/C=C3/Sc4ccccc4N(Cc4cccc(Cl)c4)C3=O)cc2)CC1 | -0.1 | 9.0 | ? | -22.4 | 96.5* | 81.2* | 57.8*
CC(NC(=O)c1ccco1)C(=O)N1CCN(C(c2ccccc2)c2ccccc2)CC1 (stereo not given) | -0.6 | -10.0 | -18.8 | 7.9 | 25.9 | · | ·
COC(=O)C1=C(C)NC(C)=C(C(=O)O[C@@H]2CCCN(Cc3ccccc3)C2)[C@@H]1c1cccc([N+](=O)[O-])c1 | 1.4 | 3.9 | 68.6 | 60.6 | 54.2* | 20.1 | ·
COc1ccc(CCNC(=O)C(=O)NCC2CCCN2S(=O)(=O)c2ccccc2)cc1OC (stereo not given) | -0.1 | -4.0 | 10.2 | 3.2 | 51.8* | 26.4 | ·
O=C(Nc1cccc(/C=C/c2nc3ccccc3c(=O)[nH]2)c1)c1ccccc1Cl | -1.3 | 0.3 | 42.9 | -131.8 | 10.1 | · | ·
O=C(CCl)N(CCCNC(=O)C(F)(F)F)c1ccc([N+](=O)[O-])cc1 | 1.4 | -3.1 | 17.4 | -12.3 | 93.0* | 71.8* | 38.2*
O=C(c1cc(COc2ccc(-n3cncn3)cc2)on1)N1CCCC1 | 0.1 | 0.0 | 21.4 | 2.7 | 11.8 | · | ·
COc1ccc(-c2noc(-c3cccnc3)n2)cc1OC | -5.0 | -3.1 | 7.8 | -158.6 | -2.2 | · | ·
Cc1cc(C)cc(NC(=O)CCc2c(C)nn(-c3ccc(N4CCOCC4)nn3)c2C)c1 | -1.4 | · | -18.5 | -14.7 | -4.4 | · | ·
Cc1cc(C)cc(NC(=S)NCc2ccc3[nH]c4c(c3c2)CCCC4)c1 | -0.1 | · | 61.6 | 39.7 | 83.4* | 21.0 | ·
COc1cccc(CN(C)C(=O)C(CCSC)NS(=O)(=O)c2ccc3c(c2)OCCO3)c1OC (stereo not given) | -0.1 | · | 22.4 | 0.1 | 67.1* | 55.8* | 71.7*
NC(=O)C1CCN(C(=O)c2cc(-c3ccc(Cl)cc3)nc3ccccc23)CC1 | -0.6 | -2.8 | -3.7 | · | 7.2 | · | ·
COCCCNc1nc(N)c([N+](=O)[O-])c(Nc2ccccc2OC)n1 | -0.3 | -12.8 | 10.4 | 54.8 | 61.1* | 30.1 | ·
CSc1cccc(NC(=S)N(CCCN2CCCC2)Cc2cccn2Cc2ccc(Cl)cc2)c1 | -0.2 | 3.1 | 33.5 | -11.8 | 72.9* | 43.8* | 62.7*
